The values below come from PubChem BioAssay AID1259421 (Broad Institute, 2018).

Several values for one entry are separate records, joined by “and”; a condition that tells them apart may be missing. Identical values can stand only once. Screen size: about 6,400 compounds; about 610 (9.5%) were called active. Rule as the data show it: active = activity change below about -70%; inconclusive = no clear call, values can overlap the other calls; inactive = above that. This excerpt belongs to a sample that is enriched for actives. Where a structure was tested more than once in an assay, its records may differ in their call.

The assay is described as follows: T. gondii ME49Luc in HeLa cells, luciferase assay, 72 h, no IFN-y (AID 1259421). Particulars: stronger effect = lower value, concentration not given here.
On to `Cn1cc(C(=O)C(=O)N[C@H]2CN3CCC2CC3)c2ccccc21`, for which the activity change, negative = inhibition was 3.13% (inactive) and -2.73% (inactive).

For the compound `CCCN1CCO[C@H]2c3cc(O)ccc3OC[C@@H]21`, the activity change, negative = inhibition was -9.29% (inactive).

`CO[C@H]1CCC(O[C@H]2CC([C@]3(C)CC[C@]4(C[C@H](O)[C@@H](C)[C@@H]([C@@H](C)/C=C(\C)C(=O)[C@H](C)C[C@H](C)C(=O)O)O4)O3)O[C@]3(O[C@@H](C4O[C@@](O)(CO)[C@H](C)C[C@@H]4C)C[C@@H]3C)[C@@H]2C)O[C@@H]1C` (some centres not stated): the activity change, negative = inhibition was -83.8% (active).

In the case of `O=C(NC(=O)c1c(F)cccc1F)Nc1cc(Cl)c(OC(F)(F)C(F)C(F)(F)F)cc1Cl` (configuration not stated), the activity change, negative = inhibition was -81.8% (active) and -81.1% (active).

On to `CC(C)c1ccc2c(c1O)CC[C@H]1C3=C(CC[C@]21C)C(=O)OC3`, for which the activity change, negative = inhibition was 0.532% (inactive).

As for `C[C@]12CCC(=O)C(=O)C1CC[C@@H]1[C@@H]2CC[C@]2(C)C(=O)CC[C@@H]12` (some centres not stated), the activity change, negative = inhibition is 1.31% (inactive).

Regarding `O=[N+]([O-])NC1=NCCN1Cc1ccc(Cl)nc1`, the activity change, negative = inhibition was 8.16% (inactive).

On to `C[C@H](Cc1ccc(OCC(=O)O)cc1)NC[C@H](O)c1cccc(Cl)c1`, for which the activity change, negative = inhibition is 4.02% (inactive) and 20.9% (inactive).

In the case of `FC(F)OC(F)(F)C(F)Cl` (configuration not stated), the activity change, negative = inhibition was 2.39% (inactive).

As for `O=C1CN=C(c2cccc(Br)c2)c2oc3ccccc3c2N1`, the activity change, negative = inhibition was 22.5% (inactive).

Turning to `CC(=O)OC1CC[C@@]2(C)C(CCC3C2CC[C@]2(C)C(C4=CC(=O)OC4)C(OC(C)=O)CC32O)C1` (some centres not stated), the activity change, negative = inhibition is -91.6% (active).

As for `CC(C)(C)OC(=O)c1ncn2c1[C@@H]1CCCN1C(=O)c1c(Br)cccc1-2`, the activity change, negative = inhibition is 6.65% (inactive).

As for `Cc1nccc2c1[nH]c1ccccc12`, the activity change, negative = inhibition is 1.21% (inactive).

Regarding `O=c1[nH]c2ccc(Cl)cc2c(N[C@@H]2CN3CCC2CC3)c1-c1nc2ccccc2[nH]1`, the activity change, negative = inhibition is -83.1% (active).

In the case of `CN1[C@@H]2CC[C@H]1CC(OC(=O)N1Cc3ccccc3NC1=O)C2` (some centres not stated), the activity change, negative = inhibition is 15% (inactive) and 8.45% (inactive).

Consider `Cc1cccc(Cc2cnc[nH]2)c1C`, for which the activity change, negative = inhibition was 32.1% (inactive).

Take `C[C@@H]([C@H](O)c1ccccc1)N(C)C`: the activity change, negative = inhibition was -0.751% (inactive) and -3.37% (inactive).

For `Cc1c(C(=O)c2cccc3ccccc23)c2cccc3c2n1[C@H](CN1CCOCC1)CO3`, the activity change, negative = inhibition is -89.2% (active).

With `C[N+]1(C)CCc2cc3c(cc2C1[C@@H]1OC(=O)c2c1ccc1c2OCO1)OCO3` (some centres not stated), the activity change, negative = inhibition is -1.51% (inactive) and 8.52% (inactive).

`OC12C3C4CC5C6C4C1C6C(C53)N2CCc1cccc(F)c1` (configuration not stated): the activity change, negative = inhibition is 18.7% (inactive) and 6.8% (inactive).

In the case of `C[C@H]1CN(Cc2ccc(CC(=O)N3CCC(Nc4cccc(F)c4)CC3)cc2)CCN1`, the activity change, negative = inhibition was 4.86% (inactive).

`C=C(C)[C@@H]1CCC(C)=C[C@H]1c1c(OC)cc(C)cc1OC`: the activity change, negative = inhibition is 13.1% (inactive) and 2.72% (inactive).

For the compound `C[C@H](N)Cn1ccc2cc(F)c(Cl)cc21`, the activity change, negative = inhibition is 7.22% (inactive).

With `N[C@H](CO)Cc1ccccc1`, the activity change, negative = inhibition was 1.26% (inactive).

Take `C[C@]12[C@H](O)CC3C(CC[C@@H]4C[C@@H](O)CC[C@]34C)[C@@]1(O)CC[C@@H]2C1=CC(=O)OC1` (some centres not stated): the activity change, negative = inhibition was -84.3% (active).

With `CN1C[C@@H](NS(=O)(=O)N(C)C)C[C@@H]2c3cccc4c3c(cn4C)C[C@H]21`, the activity change, negative = inhibition was 14.9% (inactive).

On to `CN1C2CCC1CC(OC(c1ccc(F)cc1)c1ccc(F)cc1)C2` (configuration not stated), for which the activity change, negative = inhibition is 22.3% (inactive) and 38.4% (inactive).

As to `COc1ccc(C(=O)O)cc1OC`, the activity change, negative = inhibition is 8.1% (inactive).

For `CC(=O)OCC(=O)[C@H]1CC[C@H]2[C@@H]3CC[C@H]4C[C@H](O)CC[C@]4(C)[C@H]3C(=O)C[C@]12C`, the activity change, negative = inhibition is -8.47% (inactive).

As for `C/C(=C\c1csc(C)n1)[C@@H]1C[C@@H]2O[C@@H]2CCC[C@H](C)[C@H](O)[C@@H](C)C(=O)C(C)(C)[C@@H](O)CC(=O)O1`, the activity change, negative = inhibition is -69.4% (inactive).

Take `Cl/C=C\C[N+]12CN3CN(CN(C3)C1)C2`: the activity change, negative = inhibition was 5.98% (inactive).

Turning to `NCCc1cccc(O)c1`, the activity change, negative = inhibition was -9.36% (inactive).

Consider `Oc1cc(Cl)ccc1Oc1ccc(Cl)cc1Cl`, for which the activity change, negative = inhibition was -80.6% (active) and -88.3% (active).

Turning to `C[C@H](NC(=O)[C@@H](N)Cc1ccc(O)cc1)C(=O)NCC(=O)N(C)[C@@H](Cc1ccccc1)C(=O)N[C@H](CO)CCS(C)=O` (some centres not stated), the activity change, negative = inhibition was 12.9% (inactive).

In the case of `COc1cc2cc(c1Cl)N(C)C(=O)C[C@H](OC(=O)C(C)C)[C@]1(C)O[C@H]1[C@H](C)[C@@H]1C[C@@](O)(NC(=O)O1)[C@H](OC)/C=C/C=C(/C)C2`, the activity change, negative = inhibition is -83.8% (active).

In the case of `C[C@@H]1O[C@@H](O[C@@H]2C=C3CCC4C(CC[C@]5(C)[C@@H](c6ccc(=O)oc6)CC[C@]45O)[C@@]3(C)CC2)C(O)C(O)[C@H]1O` (some centres not stated), the activity change, negative = inhibition was -85.7% (active).

Regarding `C[C@]12CCC3[C@@H](CC[C@@]45O[C@@H]4C(=O)C(C#N)C[C@]35C)C1CC[C@@H]2O` (some centres not stated), the activity change, negative = inhibition is -74.3% (active).

As for `Cc1c2ccncc2c(C)c2c1[nH]c1ccccc12`, the activity change, negative = inhibition is -83.1% (active).

For the compound `CN1CC[C@@H]2CN3CCc4cccc(c43)[C@@H]2C1`, the activity change, negative = inhibition was 3.72% (inactive).

Regarding `CN1CC2CCCC(C1)C2OC(=O)C(O)(c1ccccc1)C1CCCC1` (configuration not stated), the activity change, negative = inhibition was 36% (inactive).

For the compound `CCCC1CC2=CC(=O)CCC2(C)C2CCC3(C)C(CCC3(O)CCC(=O)O)C12` (configuration not stated), the activity change, negative = inhibition is 13% (inactive).

Regarding `COc1ccc2c(c1O)-c1cc(O)cc3c1[C@@H](C2)N(C)CC3`, the activity change, negative = inhibition was -5.61% (inactive).

Consider `CN1C2CCC1CC(OC(c1ccccc1)c1ccccc1N)C2` (configuration not stated), for which the activity change, negative = inhibition is 16.3% (inactive).

Take `Fc1cc(F)c2c(c1)[C@H]1C=CC[C@H]1C(c1cccnc1)N2` (some centres not stated): the activity change, negative = inhibition is -75.5% (active).

Turning to `C[C@]12CC[C@H](O)C[C@H]1CC[C@@H]1[C@@H]2CC[C@]2(C)[C@@H](c3ccc(=O)oc3)C[C@H]3OC132` (some centres not stated), the activity change, negative = inhibition was -78.4% (active).

In the case of `CCCN(CCC)C1CCc2ccc(O)cc2C1` (configuration not stated), the activity change, negative = inhibition was -0.0815% (inactive) and 4.46% (inactive).

In the case of `COC(=O)NC(=S)Nc1ccccc1NC(=S)NC(=O)OC`, the activity change, negative = inhibition was 8.42% (inactive) and 11.6% (inactive).

Regarding `O=C(O)c1ccc2[nH]cc(CCCCN3CC=C(c4ccccc4)CC3)c2c1`, the activity change, negative = inhibition is 8.65% (inactive) and 4.54% (inactive).

On to `NC1=NC(=O)N2CC12` (configuration not stated), for which the activity change, negative = inhibition is 6.84% (inactive).

Take `CN1[C@@H]2CC[C@H]1CC(OC1c3ccccc3CCc3ccccc31)C2` (some centres not stated): the activity change, negative = inhibition is 15.8% (inactive).

As to `CC1(C)C2CC(=O)[C@]3(C)C(CC[C@@]4(C)[C@H](c5ccoc5)OC(=O)C5OC543)[C@@]2(C)[C@@H](O)C[C@H]1O` (some centres not stated), the activity change, negative = inhibition was 1.93% (inactive).

Regarding `O=C(CCCN1CCC2(CC1)C(=O)NCN2c1ccccc1)c1ccc(F)cc1`, the activity change, negative = inhibition was 2.21% (inactive) and -33.3% (inactive).

With `COc1ccc2c(c1)[C@]13CCCC[C@H]1[C@H](C2)N(C)CC3`, the activity change, negative = inhibition is 16.4% (inactive).

Regarding `C[C@@H]1CN(Cc2ccc(F)cc2)CCN1C(=O)COc1ccc(Cl)cc1NC(N)=O`, the activity change, negative = inhibition was -3.05% (inactive).

With `O=C1CC[C@@]2(O)[C@H]3Cc4ccc(O)c5c4C2(CCN3CC2CC2)[C@H]1O5`, the activity change, negative = inhibition is -9.85% (inactive).

For the compound `COc1ccc2c(c1OC)C(=O)O[C@@H]2[C@H]1c2cc3c(cc2CCN1C)OCO3`, the activity change, negative = inhibition was 2.97% (inactive).

Consider `c1ccc(C2CNCc3ccccc32)cc1` (configuration not stated), for which the activity change, negative = inhibition is 5.48% (inactive).

As to `O=C(O[C@H]1CN2CCC1CC2)N(Cc1cc(F)c(F)c(F)c1)c1cccc(F)c1`, the activity change, negative = inhibition is 16.6% (inactive).

`COc1cc([C@@H]2c3cc4c(cc3[C@@H](O)C3COC(=O)C32)OCO4)cc(OC)c1O` (some centres not stated): the activity change, negative = inhibition is -8.26% (inactive).

For `CC(=O)O[C@H]1C(=O)[C@@]2(C)C([C@H](OC(=O)c3ccccc3)[C@]3(O)C[C@H](O)C(C)=C1C3(C)C)[C@]1(OC(C)=O)CO[C@@H]1C[C@@H]2O` (some centres not stated), the activity change, negative = inhibition was -56.1% (inactive).

On to `NC(=NCc1ccc(Cl)cc1)SCCCc1cnc[nH]1`, for which the activity change, negative = inhibition is -1.21% (inactive) and -3.65% (inactive).

On to `C[CH2][Hg][S]c1ccccc1C(=O)O`, for which the activity change, negative = inhibition is -88.9% (active) and -92.1% (active).

Take `C[C@]12CCC3C(CC[C@H]4CC(=O)CC[C@]34C)C1CCC2=O` (some centres not stated): the activity change, negative = inhibition was 1.73% (inactive).

In the case of `COC(=O)CN1CN(c2ccccc2)C2(CCN(Cc3cccc4ccccc34)CC2)C1=O`, the activity change, negative = inhibition was -6.13% (inactive).

Consider `CCCCCCC(=O)O[C@H]1CC[C@H]2[C@@H]3CCC4=CC(=O)CC[C@]4(C)[C@H]3CC[C@]12C`, for which the activity change, negative = inhibition is -77% (active).

Consider `N#CC(O[C@@H]1O[C@H](CO[C@@H]2O[C@H](CO)[C@@H](O)[C@H](O)[C@H]2O)[C@@H](O)[C@H](O)[C@H]1O)c1ccccc1` (some centres not stated), for which the activity change, negative = inhibition is 19% (inactive).

Take `NC[C@H](CC(=O)O)c1ccc(Cl)cc1`: the activity change, negative = inhibition is 3.97% (inactive).

As for `CC(=O)O[C@@]12CO[C@@H]1C[C@H](O)[C@@]1(C)C(=O)[C@H](O)C3=C(C)[C@@H](O)C[C@@](O)([C@@H](OC(=O)c4ccccc4)[C@H]21)C3(C)C`, the activity change, negative = inhibition was -60.3% (inactive) and 13.9% (inactive).

As to `CN1C2CCC1CC(OC(c1ccccc1)c1ccc(Cl)cc1)C2` (configuration not stated), the activity change, negative = inhibition is -51.9% (inactive) and 41.6% (inactive).

With `CC(=O)OC[C@]12CCC(C)=C[C@H]1O[C@@H]1[C@H](O)[C@@H](OC(C)=O)[C@@]2(C)[C@@]12CO2`, the activity change, negative = inhibition is -82.7% (active).

Regarding `CC(Cc1ccc(O)cc1)NCC(O)c1cc(O)cc(O)c1` (configuration not stated), the activity change, negative = inhibition is -70.6% (active) and 10.9% (inactive).

`Clc1cccc(SC2CCNCC2)n1`: the activity change, negative = inhibition was 18.6% (inactive).
